Measurements: PubChem BioAssay (Tox21)
Inconclusive results are not listed. The source made the active and inactive calls. Unless noted, the call rests on the fitted dose curve; in most records, active means well fitted curve in the direction sought with a large enough effect in the repeat runs; inconclusive means weak or mixed curves; inactive means no such curve, though single readings can be large; an effect the other way counts as inactive or inconclusive.

What was measured:
[1] = molecular target: Thyrotropin receptor (Homo sapiens) (UniProt P16473); assay: qHTS assay to identify small molecule agonists of the thyroid stimulating hormone receptor (TSHR) signaling pathway (AID 1224843; calls by dose curve; further: nearly all actives have a fitted effect of over 45% in size)
Procedure, shortened: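 Compounds are titrated over 15 concentrations, in triplicate, onto TSHR-HEK293 cells seeded at 800/well. Plates sit 30 min at room temperature before cAMP-d2 and anti-cAMP cryptate are added; signal is read after a further hour.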

[2] = qHTS assay to identify small molecule agonists of the hypoxia (HIF-1) signaling pathway - cell viability counter screen (AID 1224844; calls by dose curve; further: nearly all actives have a fitted effect of over 50% in size; further: potency means the concentration at half of the fitted maximal effect)
Procedure, shortened: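 Cytotoxicity measured by CellTiter-Glo ATP luminescence in the wells also read for beta-lactamase signal. Cells were HRE-bla ME-180 (2,000/well, 0.5% dialyzed FBS), exposed to compounds for 17 h at 37C.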

[3] = qHTS assay to identify small molecule agonists of H2AX (AID 1224845; active means well fitted activation curve with a large enough effect in the signal ratio in the repeat runs, not every such curve was filed as active; the % refers to the signal ratio)
Procedure, shortened: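 Wild-type CHO-K1 cells plated overnight, then exposed 3 hr at 37C to compounds at 15 concentrations (0.76% DMSO). Lysed, then HTRF anti-pH2AX(S139)-cryptate/anti-H2AX-d2 detection after 24 hr at room temperature; emissions 665 and 620 nm.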

[4] = qHTS assay to identify small molecule agonists of the hypoxia (HIF-1) signaling pathway (AID 1224846; active means well fitted activation curve with a large enough effect in the signal ratio in the repeat runs, not every such curve was filed as active; the % refers to the signal ratio)
Procedure, shortened: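 Compounds added to ME-180 cells carrying hypoxia-response-element beta-lactamase reporter (0.5% dialyzed FBS, 5 h preplating), 17 h at 37C; agonist activity detected by CCF4-AM B/G FRET read-out.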

[5] = qHTS assay to identify small molecule agonists of H2AX - cell viability counter screen (AID 1224847; calls by dose curve; further: top concentration of the series differs between compounds; nearly all actives have a fitted effect of over 30% in size)
Procedure, shortened: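 CHO-K1 cells plated overnight at 37C, then exposed 3 h at 37C to compounds at 15 concentrations (0.76% DMSO final). Viability by CellTiter-Glo luminescence after 30 min at room temperature.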

[6] = qHTS assay to identify small molecule antagonists of the estrogen related receptor (ERR) signaling pathway from Tox21 library (AID 1224848); further: nearly all actives have a fitted effect of over 50% in size
Procedure, shortened: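 First, 2,000 ERR cells per well were plated and held 6 h at 37 C/5% CO2. Next, compounds in DMSO were pinned in and left 18 h at 37 C. Finally, ONE-Glo was added and luminescence read after 30 min at room temperature.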

[7] = qHTS assay to identify small molecule agonists of the estrogen related receptor (ERR) signaling pathway from Tox21 library (AID 1224849; calls by dose curve; further: nearly all actives have a fitted effect of over 15% in size); conditions: ERR reporter cell line, ONE-Glo luciferase, 18 h; at 92.4 µM (top of the series) unless noted
Procedure, shortened: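 Luminescent agonist read-out (One-Glo, 30-minute room-temperature incubation) following 18-hour compound treatment at 37 C of the ERR cell line, which had been plated 6 hours before dosing.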

[8] = qHTS RealTime-Glo MT Cell Viability Assay in HepG2 cells - 24 hour (AID 1224867); further: nearly all actives have a fitted effect of over 50% in size
Procedure, shortened: (§1)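 HepG2 cells (600/well) were dispensed with RealTime-Glo reagents, incubated 5 h at 37 °C, then treated with compounds in DMSO for up to 40 h. Nonlytic NanoLuc luminescence reflecting viable cells was read at each stated time point.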

[9] = A CellTox Green Cytotoxicity Assay to monitor cytotoxicity in HEK293 cells - 0 hour (AID 1224869); further: nearly all actives have a fitted effect of over 50% in size
Procedure, shortened: (§2)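 Fluorescence from a DNA-binding dye excluded by viable cells was measured repeatedly in the same HEK293 wells (600 cells/well) during continuous compound exposure at 37 C. Each assay gives one read point: 0, 8, 16, 24, 32 or 40 h.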

[10] = qHTS RealTime-Glo MT Cell Viability Assay in HepG2 cells - 40 hour (AID 1224870); further: nearly all actives have a fitted effect of over 50% in size
Procedure, shortened: (§3)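 HepG2 cells mixed with RealTime-Glo MT reagents (NanoLuc plus cell-permeant prosubstrate) were seeded at 600 cells/well, incubated 5 h at 37 C/5% CO2, then pinned with compounds in DMSO; nonlytic luminescence tracked viability during 40 h treatment.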

[11] = A CellTox Green Cytotoxicity Assay to monitor cytotoxicity in HEK293 cells - 40 hour (AID 1224871); further: nearly all actives have a fitted effect of over 45% in size
Procedure, shortened: as §2

[12] = qHTS RealTime-Glo MT Cell Viability Assay in HepG2 cells - 8 hour (AID 1224873); further: nearly all actives have a fitted effect of over 55% in size
Procedure, shortened: as §3

[13] = A CellTox Green Cytotoxicity Assay to monitor cytotoxicity in HEK293 cells - 24 hour (AID 1224875); further: nearly all actives have a fitted effect of over 45% in size
Procedure, shortened: as §2

[14] = A CellTox Green Cytotoxicity Assay to monitor cytotoxicity in HepG2 cells - 16 hour (AID 1224876); further: nearly all actives have a fitted effect of over 45% in size; further: potency means the concentration at half of the fitted maximal effect
Procedure, shortened: (§4)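 Real-time cytotoxicity: fluorescence of a cell-impermeant cyanine dye binding DNA of dead HepG2 cells, measured repeatedly (0–40 h) during compound exposure at 37 C. Cells seeded 600/well with reagent, dosed after 5 h.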

[15] = A CellTox Green Cytotoxicity Assay to monitor cytotoxicity in HepG2 cells - 24 hour (AID 1224878); further: nearly all actives have a fitted effect of over 45% in size; further: potency means the concentration at half of the fitted maximal effect
Procedure, shortened: as §4

[16] = A CellTox Green Cytotoxicity Assay to monitor cytotoxicity in HepG2 cells - 40 hour (AID 1224879); further: nearly all actives have a fitted effect of over 40% in size; further: potency means the concentration at half of the fitted maximal effect
Procedure, shortened: as §4

[17] = qHTS RealTime-Glo MT Cell Viability Assay in HEK293 cells - 32 hour (AID 1224868); further: nearly all actives have a fitted effect of over 50% in size; further: potency means the concentration at half of the fitted maximal effect
Procedure, shortened: (§5)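 HEK293 cells seeded with NanoLuc/prosubstrate reagent, rested 5 h at 37 C, then dosed and kept at 37 C up to 40 h. Nonlytic real-time luminescence from viable cells read at 0, 8, 16, 24, 32 and 40 h.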

[18] = qHTS RealTime-Glo MT Cell Viability Assay in HEK293 cells - 40 hour (AID 1224874); conditions: RealTime-Glo luminescence; max response: hits give low values; further: nearly all actives have a fitted effect of over 50% in size; further: potency means the concentration at half of the fitted maximal effect
Procedure, shortened: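 Luminescence, which tracks viable cell number through reduction of the prosubstrate to a NanoLuc substrate, was read over continuous 37 C culture. Cells (600/well) were premixed with reagent and rested 5 h before 23 nL of compound in DMSO was pinned.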

[19] = qHTS RealTime-Glo MT Cell Viability Assay in HepG2 cells - 32 hour (AID 1224877); further: nearly all actives have a fitted effect of over 55% in size
Procedure, shortened: as §1

[20] = qHTS RealTime-Glo MT Cell Viability Assay in HEK293 cells - 16 hour (AID 1224872); further: nearly all actives have a fitted effect of over 50% in size; further: potency means the concentration at half of the fitted maximal effect
Procedure, shortened: as §5
On the % scale 0 is the no-effect control and ±100 the full control effect.

Chain of Thyrotropin receptor (Homo sapiens) (P16473 whole entry, looked up): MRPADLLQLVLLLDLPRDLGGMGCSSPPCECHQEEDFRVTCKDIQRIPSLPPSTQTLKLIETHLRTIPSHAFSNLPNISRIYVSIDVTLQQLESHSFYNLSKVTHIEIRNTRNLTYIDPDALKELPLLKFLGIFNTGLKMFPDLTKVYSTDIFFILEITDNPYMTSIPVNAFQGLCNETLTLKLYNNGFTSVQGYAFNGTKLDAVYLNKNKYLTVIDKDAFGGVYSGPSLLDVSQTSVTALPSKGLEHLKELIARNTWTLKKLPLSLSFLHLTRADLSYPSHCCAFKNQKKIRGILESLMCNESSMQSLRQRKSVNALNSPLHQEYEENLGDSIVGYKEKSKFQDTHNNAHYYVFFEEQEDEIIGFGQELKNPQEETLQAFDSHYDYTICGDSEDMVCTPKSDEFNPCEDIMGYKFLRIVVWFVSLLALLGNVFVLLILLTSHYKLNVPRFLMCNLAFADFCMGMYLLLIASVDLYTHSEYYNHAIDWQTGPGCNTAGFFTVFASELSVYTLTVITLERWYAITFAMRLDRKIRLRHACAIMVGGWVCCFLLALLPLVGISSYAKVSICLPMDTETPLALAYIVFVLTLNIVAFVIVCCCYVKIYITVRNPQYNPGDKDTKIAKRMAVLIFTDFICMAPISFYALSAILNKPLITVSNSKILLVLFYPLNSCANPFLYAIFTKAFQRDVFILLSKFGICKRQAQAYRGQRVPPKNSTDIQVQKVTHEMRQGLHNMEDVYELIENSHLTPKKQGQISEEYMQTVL

C=COCC(C)C
inactive: Potency [1] | Potency [2] | Potency [3] | outcome [4] | Potency [5] | Potency [6] | activity change, positive = activation [7] -0.119% | Potency [8] | Potency [9] | Potency [10] | Potency [11] | Potency [12] | Potency [13] | Potency [14] | Potency [15] | Potency [16]

COc1cc(C(=O)NCCCCCC(=O)O)cc(OC)c1OC
inactive: Potency [1] | Potency [2] | Potency [3] | outcome [4] | Potency [5] | Potency [6] | activity change, positive = activation [7] 1.72% [at 42.5 µM] | Potency [8] | Potency [17] | Potency [9] | Potency [10] | Potency [11] | Potency [12] | max response [18] 1.12% | Potency [13] | Potency [14] | Potency [19] | Potency [15] | Potency [16]

CN1CCCC(n2nc(Cc3ccc(Cl)cc3)c3ccccc3c2=O)CC1 (centres undefined)
active: Potency [2] 21.3 µM | Potency [17] 9.52 µM | Potency [20] 7.56 µM | Potency [18] 9.52 µM | Potency [14] 26.8 µM | Potency [15] 23.9 µM | Potency [16] 23.9 µM
inactive: Potency [1] | Potency [3] | outcome [4] | Potency [5] | activity change, positive = activation [7] -15.1% [at 42.5 µM] | Potency [9] | Potency [12]

CC(=O)Nc1ccc(C)cc1C
inactive: Potency [1] | Potency [2] | Potency [3] | outcome [4] | Potency [5] | activity change, positive = activation [7] 0.262% | Potency [8] | Potency [17] | Potency [9] | Potency [10] | Potency [20] | Potency [12] | max response [18] -0.695% | Potency [13] | Potency [14] | Potency [19] | Potency [15] | Potency [16]

C[C@H]1C[C@H](O)c2ccsc2S1(=O)=O
inactive: Potency [1] | Potency [2] | Potency [3] | outcome [4] | Potency [5] | activity change, positive = activation [7] 5.62% [at 42.5 µM] | Potency [8] | Potency [17] | Potency [9] | Potency [10] | Potency [20] | Potency [12] | max response [18] 2.25% | Potency [13] | Potency [14] | Potency [15] | Potency [16]

CC(C)C=O
inactive: Potency [1] | Potency [2] | Potency [3] | outcome [4] | Potency [5] | Potency [6] | activity change, positive = activation [7] 0.557% | Potency [8] | Potency [17] | Potency [9] | Potency [10] | Potency [11] | Potency [20] | Potency [12] | max response [18] 0.0745% | Potency [13] | Potency [14] | Potency [19] | Potency [15] | Potency [16]

CCCCCCCC/C=C\CCCCCCCCO
inactive: Potency [1] | Potency [2] | Potency [3] | outcome [4] | Potency [5] | Potency [6] | activity change, positive = activation [7] 4.79% | Potency [8] | Potency [17] | Potency [9] | Potency [10] | Potency [11] | Potency [20] | Potency [12] | max response [18] 15% | Potency [13] | Potency [14] | Potency [19] | Potency [15] | Potency [16]
